Max activity data for 73 compounds are collected here from PubChem BioAssay AID1259418 (Broad Institute, 2018).

Each structure is given as a SMILES string. Out of some 3,400 compounds screened, about 840 (25%) were called active. About 11% were inconclusive and are not listed. Only a sample is shown. Results with a measured potency or affinity are listed apart. Unmarked numbers belong to inactive results.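 Rule for the calls: active = fitted half-maximal concentration of signal decrease at or below twice the sample's top tested concentration; inconclusive = flat curve between -70 and -30 percent, or poor fit; inactive = flat within 30 percent, signal rise, or potency above limit.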

A short description of this assay: T. gondii growth inhibition with IFN-gamma, dose response, cell-based, ME49Luc, HeLa, luciferase, 72 h (AID 1259418). The following applies: T. gondii ME49Luc in IFN-y HeLa, hits give low values, -100% = high-dose IFN-γ control wells; at 19.5 µM unless noted.
Take `Cc1ccc(-c2coc(-c3ccc(NC(=O)Nc4cc(C)cc(C)c4)cc3)n2)cc1`: the max activity was -13.8% [at 0.68 µM].

In the case of `CCc1nc(OCC(=O)Nc2cc(C)cc(C)c2)c2ccccc2n1`, the max activity is 9.9% [at 10 µM].

Take `COc1ccc(S(=O)(=O)N(Cc2nc(-c3ccccc3)oc2C)c2ccccc2OC)cc1`: the max activity was -10.3% [at 5 µM].

Turning to `COc1ccccc1N(Cc1nc(-c2ccccc2)oc1C)S(=O)(=O)c1ccc(C)cc1`, the max activity is 13.3% [at 0.16 µM].

In the case of `c1cnc(N2CCC(Oc3cnccn3)CC2)nc1`, the max activity is 28.4% [at 10 µM].

For `CCc1ccccc1NC(=O)Nc1ccc(-c2nc(-c3ccc(C)cc3)co2)cc1`, the max activity was -15.7% [at 0.68 µM].

In the case of `CCOc1ccc(CC(=O)N2CCC3(CC2)Nc2cc(OC)ccc2-n2cccc23)cc1OCC`, the max activity is -11.1% [at 10 µM].

Consider `COc1ccc(CNc2nc(SCc3cc(=O)n4cc(Cl)ccc4n3)nc3ccccc23)cc1`, for which the max activity was 14.6% [at 5 µM].

As to `COCC#Cc1ccc([C@@H]2[C@H]3CN(C(=O)C4CCCCC4)CC(=O)N3[C@H]2CO)cc1`, the max activity is 27.9%.

For `COCC#Cc1ccc([C@@H]2[C@@H](CO)N3C(=O)CN(C(=O)c4ccncc4)C[C@H]23)cc1`, the max activity was 28.6%.

Take `COCC#Cc1ccc([C@@H]2[C@@H](CO)N3C(=O)CN(C(=O)c4ccncc4)C[C@@H]23)cc1`: the max activity was 31.2%.

For the compound `COCC#Cc1ccc([C@H]2[C@@H](CO)N3C(=O)CN(C(=O)C4CCCCC4)C[C@@H]23)cc1`, the max activity was 51.9%.

In the case of `COc1ccc(NC(=O)Nc2ccc(-c3nc(-c4ccc(C)cc4)co3)cc2)cc1Cl`, the max activity is 83.9%.

For `COc1cccc(NC(=O)CCC2Nc3c4ccccc4nc(=S)n3C2=O)c1` (stereo not drawn), the max activity is 16.8% [at 0.68 µM].

For `Cc1ccc(Cl)cc1N(CC(=O)Nc1c(F)cccc1F)S(C)(=O)=O`, the max activity is 6.87%.

On to `Cc1sc(-c2nc(C(C)C)cs2)cc1S(=O)(=O)N1CCC(C)CC1`, for which the max activity is 11.7%.

In the case of `Cc1ccccc1-c1nc(CN2CCN(C(=O)Nc3cccc(Cl)c3)CC2)c(C)o1`, the max activity was 10.5% [at 5 µM].

For the compound `Cc1ccc(-c2nc3c(s2)CN(C(=O)Nc2cccc(C)c2C)CC3)cc1`, the max activity is 22.5% [at 5 µM].

As for `CC(=O)NCCNC(=O)CC1Nc2c3ccccc3nc(=S)n2C1=O` (stereo not drawn), the max activity is 32%.

For `COc1ccccc1CNc1nc(-c2ccc(Cl)cc2)nc2ccccc12`, the max activity is 9.39% [at 0.35 µM].

Take `Cc1oc(-c2ccccc2)nc1Cn1nnc(-c2nc(-c3cccc(Br)c3)no2)c1C`: the max activity is 5.37% [at 0.16 µM].

As for `Cc1nc(CCNC(=O)C2CCN(S(=O)(=O)c3cccc(Cl)c3C)CC2)cs1`, the max activity is -10.4% [at 5 µM].

Consider `CCCCc1ccc(Nc2ncnc3c2cnn3-c2ccc(OC)cc2)cc1`, for which the max activity is 8.01% [at 5 µM].

`Cc1cccc(C)c1NC(=O)CN1CCC2(CC1)N=C(c1cccc(F)c1)C(=O)N2`: the max activity is 21.4% [at 0.35 µM].

As to `COc1cc(NC(=O)COc2nc(C)nc3ccccc23)cc(OC)c1OC`, the max activity is 39.1% [at 0.35 µM].

With `O=S(=O)(c1ccccc1F)N1CCC(c2nc3ccc(-c4ccncc4)cn3n2)CC1`, the max activity is -8.38% [at 0.16 µM].

With `CC(C)NC(=O)N1CC(=O)N2[C@H](CO)[C@H](c3ccc(/C=C/c4ccccc4)cc3)[C@@H]2C1`, the max activity was 15.1%.

On to `O=C(C1CCOCC1)N1CC(=O)N2[C@@H](CO)[C@H](c3ccc(/C=C/c4ccccc4)cc3)[C@@H]2C1`, for which the max activity was 16.6%.

For the compound `CC(C)c1ccc(-c2nc3c([nH]2)c(=O)n(C)c(=O)n3C)cc1`, the max activity was 36.8%.

Consider `COc1ccc(-c2nc(N3CCN(c4ccccc4OC)CC3)c3ccccc3n2)cc1`, for which the max activity was -19.4% [at 0.35 µM].

`COc1ccc(-c2nc(N3CCN(c4ccccc4F)CC3)c3ccccc3n2)cc1`: the max activity is -17% [at 0.35 µM].

For `COc1ccc(CCNc2ncnc3c2cnn3-c2ccc(C)cc2C)cc1OC`, the max activity was -45% [at 0.16 µM].

Turning to `CCc1nc(OCC(=O)Nc2ccc(F)cc2)c2ccccc2n1`, the max activity is 24.6% [at 0.35 µM].

Take `COc1ccc(-c2nc(Cn3c(=O)c4c(C)cc(C)nc4n(-c4ccccc4)c3=O)c(C)o2)cc1OC`: the max activity was -11.3% [at 1.35 µM].

Take `COc1ccc(NC(=O)CN2CCC3(CC2)N=C(c2ccc(Cl)cc2)C(=O)N3)cc1`: the max activity was -12.9% [at 0.68 µM].

`Cc1ccc(NC(=O)CN2CCC3(CC2)N=C(c2cccc(F)c2)C(=O)N3)cc1F`: the max activity is -40.4%.

For the compound `CCc1ccccc1NC(=O)N1CCc2nc(-c3ccc(OC)c(OC)c3)sc2C1`, the max activity was 6.34%.

Take `CCC(=O)N1CCC2(CC1)Nc1ccc(C)c(C)c1-n1cccc12`: the max activity was -7.02% [at 5 µM].

In the case of `Cc1nc(OCC(=O)Nc2cc(F)ccc2C)c2ccccc2n1`, the max activity is 23.1% [at 10 µM].

On to `Cc1ccc(-c2coc(-c3ccc(NC(=O)c4ccc(F)cc4)cc3)n2)cc1`, for which the max activity was 95.6%.

As to `Cc1ccc(-c2ccc([C@@H]3[C@H](CO)N4C(=O)CN(C(=O)NC(C)C)C[C@@H]34)cc2)cc1`, the max activity is 16.7% [at 5 µM].

Take `COc1ccccc1NC(=O)N1CC(=O)N2[C@H](C1)[C@@H](c1ccc(C#CC(C)C)cc1)[C@@H]2CO`: the max activity was -17.8%.

Consider `Cc1ccc(-c2ccc([C@H]3[C@@H](CO)N4C(=O)CN(C(=O)NC(C)C)C[C@@H]34)cc2)cc1`, for which the max activity was 46.5%.

On to `COc1ccccc1NC(=O)N1CC(=O)N2[C@H](CO)[C@H](c3ccc(C#CC(C)C)cc3)[C@H]2C1`, for which the max activity is 25.9% [at 5 µM].

`CCOc1ccc(-c2nc(CN3CCN(C(=O)Nc4ccccc4C(F)(F)F)CC3)c(C)o2)cc1`: the max activity is 13.7% [at 2.6 µM].

Take `O=C(NCCc1csc(-c2ccccc2)n1)C1CCN(C(=O)COc2ccccc2)CC1`: the max activity is -18.1% [at 0.68 µM].

Turning to `O=C(O)c1ccc(NC(=NCCc2ccccc2)N2CCN(c3ncnc4ccccc34)CC2)cc1`, the max activity was 6.72%.

For `COc1ccc(NC(=O)Nc2ccc(-c3nc(-c4ccccc4)co3)cc2)cc1`, the max activity was -14% [at 0.68 µM].

`CCOc1ccccc1-c1nc(CN(c2ccccc2OC)S(=O)(=O)c2ccc(C)cc2)c(C)o1`: the max activity was -6.32%.

With `CCOc1ccccc1-c1nc(CN(c2ccccc2)S(=O)(=O)c2ccccc2)c(C)o1`, the max activity is 15.6%.

Take `COc1ccccc1N(Cc1nc(-c2cccc(OC)c2OC)oc1C)S(=O)(=O)c1ccccc1`: the max activity is 3.95%.

With `COc1ccc(-c2nc(Cn3nnc(-c4nc(-c5ccccc5)no4)c3C)c(C)o2)cc1`, the max activity is 11% [at 0.16 µM].

With `Cc1ccc(NC(=O)Nc2ccc(-c3nc(-c4ccccc4)co3)cc2)cc1C`, the max activity is 24.4%.

As to `Cc1cc(-n2nnc(C(=O)N3CCC(N4CCCCC4)CC3)c2-c2ccncc2)ccc1F`, the max activity is -34.1%.

Take `Cc1ccccc1C(=O)N1CCC2(CC1)Nc1cc(F)ccc1-n1cccc12`: the max activity was -6.16% [at 1.35 µM].

For the compound `COc1ccc(OCC(=O)N2CCC3(CC2)Nc2ccc(C)c(C)c2-n2cccc23)cc1`, the max activity is -9.59% [at 2.6 µM].

For the compound `CCOC(=O)C1CCCN(c2nc(-c3ccc(Cl)cc3)nc3ccccc23)C1` (stereo not drawn), the max activity was 5.87% [at 0.35 µM].

On to `Cc1noc(C)c1S(=O)(=O)N1CSC[C@@H]1C(=O)NCCc1csc(-c2ccccc2)n1`, for which the max activity is 13.2% [at 1.35 µM].

Consider `Cc1cccc(NC(=O)Nc2ccc(-c3nc(-c4ccc(C)cc4C)co3)cc2)c1`, for which the max activity was -13.9% [at 0.16 µM].

For the compound `COc1ccccc1-c1noc(-c2nnn(Cc3nc(-c4cccc(Cl)c4)oc3C)c2C)n1`, the max activity was 9.3% [at 0.16 µM].

For the compound `CCc1nc(OCC(=O)Nc2ccccc2C(F)(F)F)c2ccccc2n1`, the max activity is 15.4% [at 2.6 µM].

Consider `Cc1ccc(-c2coc(-c3ccc(NC(=O)NCc4ccccc4)cc3)n2)c(C)c1`, for which the max activity was 5.28% [at 0.16 µM].

Turning to `COc1ccc(-c2nc(Cn3nnc(-c4nc(-c5ccccn5)no4)c3C)c(C)o2)cc1`, the max activity is -5.61% [at 10 µM].

Turning to `COc1ccccc1-c1nc(C)c(-c2ccc(SCc3ccccc3)nn2)s1`, the max activity was -5.61% [at 0.68 µM].

Consider `COc1ccc2c(c1)NC1(CCN(C(=O)c3ccc(Br)cc3)CC1)c1cccn1-2`, for which the max activity was 15.6% [at 0.68 µM].

As for `O=C(NCc1cccnc1)C1CCN(Cc2cc3ccccc3n2Cc2cccc(Cl)c2)CC1`, the max activity was -5.31% [at 5 µM].

Take `O=C(NCCCN1CCCC1=O)C1CCN(Cc2cc3ccccc3n2Cc2ccccc2)CC1`: the max activity was -6.87% [at 2.6 µM].

Regarding `O=C(NCCN1CCCC1)C1CCN(Cc2cc3ccccc3n2Cc2cccc(Cl)c2)CC1`, the max activity was -8.03% [at 1.35 µM].

In the case of `Cc1ccc(Cn2c(CN3CCC(C(=O)N4CCCC4)CC3)cc3ccccc32)cc1`, the max activity was 17.8% [at 2.6 µM].

Regarding `Cc1cccc(Cn2c(CN3CCC(C(=O)NCCCN4CCCC4=O)CC3)cc3ccccc32)c1`, the max activity was 13.5%.

Consider `O=C(C1CCN(Cc2cc3ccccc3n2Cc2cccc(Cl)c2)CC1)N1CCCC1`, for which the max activity is -6.26% [at 1.35 µM].

In the case of `CC(C)C(=O)Nc1ccc(-c2nc(-c3ccccc3)co2)cc1`, the max activity is -22.2% [at 10 µM].

On to `Cc1ccc(OCC(=O)Nc2ccc(-c3nc(-c4cc(C)ccc4C)co3)cc2)cc1`, for which the max activity was 6.76% [at 10 µM].
